# Assay outcomes from PubChem BioAssay.
# Hits are enriched below; roughly 3.5% of the tested compounds scored in any of these assays.
# MITF inh = inhibitors of human MITF | O75030 | AlphaScreen MITF homodimerization, bead proximity signal | inhibition, % at 2.6 µM | hit rate 0.91% among 650,000; in the data active = inhibition above about 50%;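 note: 0% = vehicle wells with protein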
# FBW7 activator = human FBW7 E3 ligase activation, primary screen; hit rate 0.13% among 650,000; normalized activity (activation), % at 26.1 µM; AlphaScreen FBW7–phospho-cyclin E peptide binding, activator screen; in the data active = normalized activity above about 1.9%;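 note: purified mutant Fbw7 with reduced substrate affinity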
# TEAD-YAP block = TEAD-YAP interaction inhibition; AID 1259422; hit rate 1.4% among 640,000; inhibition, % at 9.12 µM; HEK-TIYL cells, TEAD-Gal4/YAP UAS-luciferase luminescence; in the data active = inhibition above about 32%;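 note: 0% = median of test compound wells and 100% = reference inhibitor wells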
# GPR151 activ = activators of human GPR151; PathHunter beta-arrestin GPR151 cells, luminescence; activation, % at 11.2 µM; AID 1508602; hit rate 1% among 650,000; Q8TDV0; in the data active = activation above about 4.9%;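 note: 0% = median of compound wells and 100% = cells with positive control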
# Target sequence (Q8TDV0 whole entry, looked up): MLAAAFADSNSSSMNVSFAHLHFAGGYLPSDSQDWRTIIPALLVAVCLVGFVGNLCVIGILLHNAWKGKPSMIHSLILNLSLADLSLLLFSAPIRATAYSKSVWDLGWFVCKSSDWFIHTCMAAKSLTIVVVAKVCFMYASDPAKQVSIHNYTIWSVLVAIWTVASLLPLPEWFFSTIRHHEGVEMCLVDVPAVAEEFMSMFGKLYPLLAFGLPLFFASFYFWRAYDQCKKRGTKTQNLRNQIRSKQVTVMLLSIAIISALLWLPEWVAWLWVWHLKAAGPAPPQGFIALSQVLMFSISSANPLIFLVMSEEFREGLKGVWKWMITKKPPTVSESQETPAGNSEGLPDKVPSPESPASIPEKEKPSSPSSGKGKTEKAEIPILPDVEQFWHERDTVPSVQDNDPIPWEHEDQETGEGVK
# * = called active by the depositor.
SMILES,MITF inh,FBW7 activator,TEAD-YAP block,GPR151 activ
O=C(Nc1ccc(F)c(Cl)c1)c1cc(S(=O)(=O)N2CCN(c3ccccc3)CC2)ccc1F,7.0,-0.1,11.5,0.4
O=C(Cn1ncc2ccccc21)Nc1ccccc1Br,15.7,0.6,-4.2,-2.5
CCN(CC)CCn1c(=N)n(CC(=O)c2ccc(C)cc2)c2ccccc21,18.1,3.3*,13.4,-0.3
COc1ccc(NC(=O)c2cc(C(C)C)n(-c3nc4ccccc4s3)n2)cc1OC,-7.4,-0.1,55.8*,0.2
NC1=NC2(CCCCCC2)n2c(nc3ccccc32)N1,3.6,-0.2,78.0*,-1.3
COc1ccc(Nc2nc3nonc3nc2N/N=C(\C)c2nonc2C)cc1,3.9,0.2,52.3*,0.6
CN(c1ccccc1)c1ccc(/C=C/[N+](=O)[O-])cc1,-6.9,-0.1,33.7*,-1.0
O=C(CCCCCn1c(=S)[nH]c2cc3c(cc2c1=O)OCO3)NCc1ccccc1,4.4,0.1,-1.0,1.0
COc1ccccc1N1CCN(C2CCCN(C(=O)c3cn(C)c4ccccc34)C2)CC1 (stereo unspecified),2.8,-0.2,1.9,3.1
Cc1cc2c(=O)n(CC(=O)Nc3ccc(Oc4ccccc4)cc3)cnc2s1,18.6,0.2,3.3,1.0
CC(NC(=O)c1ccc(F)cc1)c1ccc2c(c1)OCCO2 (stereo unspecified),4.9,-0.2,-1.4,0.2
COc1ccc(-c2c[n+]3c(n2-c2c(C)n(C)n(-c4ccccc4)c2=O)CCCCC3)cc1,-1.2,-0.1,3.6,-0.1
O=C1NC(=O)C(CCCc2ccccc2)(C2CCN(C(=O)Cc3cccs3)CC2)N1 (stereo unspecified),-17.6,0.4,6.0,0.0
COc1ccccc1NC(=O)c1cc2cc([N+](=O)[O-])ccc2oc1=O,16.9,0.3,3.8,-1.8
c1ccc(CNc2ccnc(Nc3ccc(N4CCOCC4)cc3)n2)cc1,10.4,-0.4,41.4*,0.7
CC(=O)N(/N=C1\Sc2ccccc2C1=O)c1ccc(Br)cc1,27.4,-0.3,-12.1,0.0
c1cnc(N2CCN(Cc3c[nH]c4ccccc34)CC2)nc1,10.0,0.0,3.5,-0.1
Cc1cc(Br)ccc1OCC(=O)Nc1cccc([N+](=O)[O-])c1,8.7,0.9,-74.8,-2.7
CC(C)(C)C(=O)CNC(=O)c1ccncc1,9.9,0.0,57.1*,0.6
Cc1cc(NC2CCN(Cc3ccccc3)CC2)nc(Nc2ccnn2C)n1,9.7,0.0,-2.9,-0.3
O=C(CC(NS(=O)(=O)c1ccc(Br)cc1)c1cccs1)NCCC1=CCCCC1 (stereo unspecified),-8.0,-0.1,-4.1,2.1
CCN(CC)C(=O)c1oc2ccc(S(=O)(=O)N3CC(C)CC(C)C3)cc2c1C (stereo unspecified),7.0,0.2,40.3*,-0.1
Cc1cc(-c2ccc(S(=O)(=O)N3CCc4ccccc43)cc2)on1,14.7,0.1,58.1*,-0.8
CC(=O)c1ccc(Oc2ccc(-c3cnc4ccccc4n3)cc2[N+](=O)[O-])cc1,2.5,0.1,-3.6,0.2
CC(=O)N1CCC(N(C(=O)CCC(=O)O)C2CC2)CC1,14.4,4.6*,-4.8,0.2
SMILES,MITF inh,FBW7 activator,TEAD-YAP block,GPR151 activ
Cc1ccc(S(=O)(=O)N(C)c2ccc(C(=O)N3C(C)CCCC3C)cc2)cc1 (stereo unspecified),10.5,0.6,48.4*,4.7
CCC1=C[C@H]2CN(C1)Cc1c([nH]c3ccccc13)[C@@](C(=O)OC)(c1cc3c(cc1OC)N(C)[C@H]1[C@@](O)(C(=O)OC)[C@H](OC(C)=O)[C@]4(CC)C=CCN5CC[C@]31[C@@H]54)C2,33.2,-0.3,56.1*,1.9
COc1ccc(C2C(C#N)=C(N)N(N(C)C)C3=C2C(=O)CCC3)cc1 (stereo unspecified),-4.4,0.1,11.3,2.0
CN1C(=O)c2ccc(NC(=O)c3ccccc3Br)cc2C1=O,1.6,2.0*,-5.1,-1.1
COc1ccc(Nc2c(-c3ccccc3)c(=O)c2=O)cc1,-2.4,0.0,60.1*,1.2
Cc1cc(C(F)(F)F)nc(Sc2ccc([N+](=O)[O-])cn2)n1,24.4,0.1,60.4*,-1.0
COc1ccc(OC)c(NC(=O)c2cnc(N3CCN(c4ccccc4OC)CC3)c3ccccc23)c1,-5.3,-0.1,40.2*,-0.5
c1ccc(-n2cnc3c(NCc4nc5ccccc5[nH]4)nc(-c4ccc(N5CCOCC5)nc4)nc32)cc1,10.9,0.0,44.3*,0.4
COc1cnc(Nc2ccc(N3CCOCC3)cc2)nc1Nc1ccccc1C(N)=O,6.7,-0.3,55.3*,0.1
O=[N+]([O-])c1cccc(C(Nc2ccccn2)c2ccc3cccnc3c2O)c1 (stereo unspecified),13.9,-0.2,79.1*,-0.6
O=C(NCc1cccs1)c1nc2c(nnn2Cc2ccc(F)cc2)c(=O)[nH]1,8.8,-0.1,0.3,0.2
